Screening results as filed in PubChem.
aSyn 5UTR act: Activators via SNCA 5'UTR binding, MLPCN | alpha-synuclein 5'UTR reporter, activators screen | activity score, % (tested at 7.5 µM), hits read low | actives 7.1% (n = 300,000) | AID 1814, 2009; in the data active = activity score below about -60%
Numbers without * were called inactive. A selection follows.

SMILES	aSyn 5UTR act
Cc1ccc2cc3c(N)c4c(C)ccc(C)c4nc3nc2c1	-76.9*
Cc1ccc(NC(=O)Cc2noc3ccccc23)nc1	-69.2*
O=[N+]([O-])c1cc(-c2cnc3ccccc3n2)ccc1Oc1ccc(F)cc1	-149.6*
COc1ccccc1N1CCN(/N=C/c2cccc(OC)c2O)CC1	-67.3*
Cc1cc(NC(=O)c2cc(-c3ccc(O)cc3)on2)no1	-62.0*
Cc1ccc(O)c(CNc2cnc3ccccc3c2)c1	-99.7*
O=C(NCc1cccs1)c1cc(-c2cccc(Cl)c2)on1	-76.6*
O=C(NN=C1CCN(Cc2ccccc2)CC1)c1ccccc1	-87.9*
Cc1csc(NC(=O)c2cccn2C)n1	-128.0*
COC(=O)C1CCN(C(=O)c2ccc3nc(-c4cccc(OC)c4)oc3c2)CC1	-135.7*
CN(C)c1ccc(C(=O)N/N=C/c2ccccn2)cc1	-84.7*
CC(C)CCNC(=S)Nc1ccc(Br)cc1	-69.2*
OCCCCCN=c1cc(-c2ccccc2)oc2ccc(Cl)cc12	-746.8*
COc1ccc2[nH]c3c(NCCC4=CCCCC4)ncnc3c2c1	-194.8*
CCOC(=O)c1cc(-c2ccc3c(c2)OCCO3)n[nH]1	-173.7*
C#CCSc1nnc(-c2ccc(O)cc2)o1	-137.7*
COc1ccc(-c2nc3cc(NC(=O)Cc4ccc(OC)c(OC)c4)ccc3o2)cc1	-69.3*
O=C(Nc1nc2ccccc2s1)c1ccccc1[N+](=O)[O-]	-152.6*
COc1cccc(-c2nc(=S)c3c(o2)CCCC3)c1	-117.8*
O=[N+]([O-])c1cccc(C2Nc3cccc4cccc(c34)N2)c1	-71.7*
C=CCn1cccc(C(=O)Nc2ccc(N(C)C)cc2)c1=O	-104.3*
O=C(N=C1c2ccccc2CN1c1ccc(F)c(Cl)c1)c1cccnc1Cl	-105.9*
O=C(c1ccc([N+](=O)[O-])o1)N1CCN(c2nc3ccc(F)cc3s2)CC1	-108.3*
O=C(Nc1cccc2ccccc12)OCc1cncs1	-61.6*
Cc1ccc(/C=C2/NC(=O)N(c3ccccc3)C2=O)o1	-104.7*
SMILES	aSyn 5UTR act
CCc1ccc(NC(=O)c2ccc3ncsc3c2)cc1	-155.2*
Cc1cccc(N=Nc2c(C)[nH]n(C(N)=S)c2=O)c1C	-199.4*
CCN(CC)S(=O)(=O)c1ccc2nc(NC(=O)c3cccs3)sc2c1	-104.0*
CC(c1ccccc1)c1nnc(NC(=O)c2ccc3c(c2)OCO3)s1 (centres undefined)	-139.3*
COc1ccc(-c2nnc(-c3ccc(Br)o3)o2)cc1OC	-89.9*
O=C(NC(=S)Nc1cnc2ccccc2c1)c1ccccc1	-171.1*
O=C(N/N=C\c1c(O)ccc2ccccc12)c1ccc(O)cc1	75.3
O=C(N/N=C(\c1ccccc1)c1ccccn1)c1ccccc1Cl	67.5
O=C(CN1C(=O)NC2(CCCCCC2)C1=O)c1ccc2c(c1)OCCO2	-154.3*
CN(C)CCCN(C(=O)c1ccc(S(=O)(=O)N2CCc3ccccc3C2)cc1)c1nc2ccc(F)cc2s1	98.9
Cc1cccc(NC(=O)Nc2cc(C)cc(C)n2)c1	-183.7*
O=C(O)CCSc1nnc(-c2ccc3c(c2)OCO3)o1	66.7
CCOc1cccc(C(=O)NC(=S)Nc2ccc(N3CCN(CC)CC3)cc2)c1	-80.3*
CC(C)(C)c1ccc(C(=O)N2CCCCCC2=O)cc1	90.7
CC(C)(C)Cc1nnc(NC(=O)c2ccc3c(c2)OCO3)s1	-112.0*
COc1cccc(-c2nnc(N(C)C(=O)C3CCOC3)s2)c1 (centres undefined)	-71.1*
CC(C)(C)n1cnc2cc(NC(=O)c3ccco3)ccc21	-88.4*
Cc1ccc(-c2nn(-c3ccccc3)cc2C(=O)Nc2ccc(C)c(S(=O)(=O)N3CCOCC3)c2)cc1	-110.0*
COc1ccccc1/C=C/C(=O)Nc1cccnc1Cl	-132.5*
Brc1cc(Br)c2nc(-c3cccs3)ccc2c1	-156.9*
COc1ccc(C(=O)Nc2cc(Cl)ccc2Cl)c(OC)n1	-90.5*
Cc1ccc(O)c(NC(=O)c2noc3c2CCc2ccccc2-3)c1	-122.1*
COc1ccc(OC)c(-c2nnc(-c3ccc(C)o3)o2)c1	-63.3*
O=C(CCl)Nc1ccccc1C(=O)Nc1ccc2c(c1)OCO2	-86.9*
CCCc1cc(C(=O)Nc2nnc(C)s2)cs1	-115.1*
SMILES	aSyn 5UTR act
O=C(NCCSC1CCCCC1)c1ccccc1	-66.9*
CC(C)Cc1nnc(NC(=O)Nc2ccccc2)s1	-115.3*
Cc1cc(C)c2nc(NNC(=O)c3ccc(S(=O)(=O)N4CC(C)CC(C)C4)cc3)sc2c1 (centres undefined)	71.9
O=C(OCc1csc(-c2ccccc2)n1)c1ccccc1O	-148.7*
COc1ccc2c(c1)Cc1sc(NC(=O)c3cccs3)nc1-2	-242.4*
Cc1occc1C(=O)NCCCc1ccccc1	-70.8*
O=C(Nc1cccc([N+](=O)[O-])c1)c1ccc(CN2CCOCC2)cc1	-124.1*
CCOC(=O)c1cc2cc(OC)ccc2[nH]1	-147.2*
CCCC(=O)Nc1ccc(NC(=O)c2cccc(OC)c2)nc1	-159.8*
COC(=O)c1ccc(NC(=O)CNc2ccccc2)cc1	-99.1*
COc1cc2ccccc2cc1C(=O)Nc1ccc(O)cc1	-137.8*
COc1ccc(CNC[C@@H](CCCCN(C)Cc2ccc(OC)cc2)N2C[C@H](c3ccccc3)N(CCc3ccc(Cl)c(Cl)c3)C(=O)C2=O)cc1	92.2
COc1ccc(-c2cc3ncnc(Cl)c3s2)cc1	-69.1*
CCOc1ccc(/C=C(/NC(=O)c2ccc(Cl)cc2)C(=O)O)cc1OCC	-86.2*
CCOc1ccc(NC(=O)Nc2cccs2)cc1	-160.8*
COc1ccc(O)c(-c2cc(-c3cccc(Br)c3)n[nH]2)c1	-131.9*
COCCSc1nnc(NC(=O)C(C)(C)C)s1	-89.8*
Cc1nnc2n1N=CC=C(c1ccccc1)S2	-94.0*
Nc1ccccc1SC1CC(=O)N(c2ccc3c(c2)OCCO3)C1=O (centres undefined)	-78.1*
O=S(=O)(c1ccc(OCc2nc3ccccc3s2)c(Cl)c1)N1CCOCC1	-140.7*
O=C(Nc1nc2c(F)cc(F)cc2s1)c1ccc([N+](=O)[O-])o1	-69.3*
Clc1ccc2oc(-c3ccccn3)nc2c1	-147.4*
CCc1ccc(NC(=S)N2CCCCCCC2)cc1	-123.0*
COc1cc(C2NC(=S)NC(O)(C(F)(F)F)C2C(=O)c2cccs2)cc(OC)c1O (centres undefined)	-95.1*
CC1=NC(=O)C(N=Nc2ccccc2)N1c1ccccc1 (centres undefined)	-109.4*
SMILES	aSyn 5UTR act
CCCCCCc1nnc(NC(=O)c2ccco2)s1	-66.7*
Cc1cc(OCc2cc(C(=O)N3CCCCCC3)no2)cc(C)c1Cl	-131.7*
Cn1ccnc1SCC(=O)Nc1ccc2nc(SCC(=O)NC3CC3)sc2c1	-152.3*
CNS(=O)(=O)c1ccc2nc(NC(=O)/C=C/c3ccco3)sc2c1	-230.3*
O=C(O)c1cccc(Nc2nc(-c3cc4ccccc4oc3=O)cs2)c1	-98.1*
COc1ccccc1-n1cnc2sc(-c3ccccc3)cc2c1=O	-142.3*
C=C(C)CNC(=S)Nc1nc2c(cc1C(=O)OCC)CCCC2	-105.4*
CCC(=O)Nc1ccc(OCc2nc3ccccc3s2)cc1	-124.7*
c1ccc(-c2noc(CC3CCCCC3)n2)cc1	-168.7*
CCCc1nc2ccc(NC(C)=O)cc2c(=O)n1Cc1ccc(Cl)cc1	-136.6*
Cc1ccc(NC(=O)COc2ccc(C3SCCS3)cc2)cc1	-69.4*
Cc1nc2ccc(NC(=O)CS(=O)(=O)c3ccccc3)cc2s1	-101.1*
O=C(OCC(=O)N1CCN(c2ccccc2)CC1)c1ccccc1[N+](=O)[O-]	-141.2*
S=C(Nc1ccc(Cl)c(Cl)c1)NC1CCCCC1	-74.8*
COC(=O)c1ccc(-c2ccc(F)cc2)nc1C	-192.1*
Cc1nn(-c2ccccc2)c(Cl)c1/C=N/Nc1nnc(C)c(=O)[nH]1	-62.4*
O=c1c2sccc2nc(SCc2cc(=O)n3cc(Br)ccc3n2)n1Cc1ccccn1	-90.4*
